Compound activity (PubChem)
DAX1 inh-1 = DAX1 (NR0B1) inhibitors on StAR promoter, primary screen, cell-based, luminescence, SF-1 (NR5A1), full-length DAX-1; 370,000 compounds, 1.1% hits; inhibition, % at 6.8 µM; AID 652010, 2013; HEK293T StAR-luciferase reporter, SF-1/DAX-1 repression relief;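 active = inhibition above the mean over all tested compounds plus 3 SD, cut at about 3.6% in these data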;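 note: higher inhibition means more luminescence from relief of DAX-1 repression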
DAX1 inh-2 = DAX1 (NR0B1) inhibitors, primary screen, cell-based, HEK293, Gal4-DAX1, luciferase luminescence; Nuclear receptor subfamily 0 group B member 1 (Homo sapiens), P51843; HEK293 Gal4-DAX1 luciferase reporter; inhibition, % at 6.75 µM; 340,000 compounds, 0.99% hits; AID 504766, 2011;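 active = inhibition above the mean over all tested compounds plus 3 SD, cut at about 4.2% in these data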;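 note: inhibition shows as a rise in luminescence from relieved DAX1 repression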
Target sequence (P51843 207-470 limits assumed): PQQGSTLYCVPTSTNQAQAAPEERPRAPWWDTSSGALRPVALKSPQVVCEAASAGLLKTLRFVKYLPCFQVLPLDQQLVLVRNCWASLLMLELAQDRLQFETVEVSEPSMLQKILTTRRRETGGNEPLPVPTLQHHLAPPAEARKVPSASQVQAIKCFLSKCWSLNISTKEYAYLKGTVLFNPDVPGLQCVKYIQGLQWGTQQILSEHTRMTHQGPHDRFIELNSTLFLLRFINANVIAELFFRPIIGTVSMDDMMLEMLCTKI
ssDAF-12 act = S. stercoralis DAF-12 nuclear receptor activators, primary screen, cell-based, luminescence, HEK293, GRIP1 co-expression, lit1-tk-luc; Nuclear hormone receptor DAF-12 (Strongyloides stercoralis); HEK293 ssDAF-12/GRIP1 lit1-tk-luc reporter; % of 3 µM dafachronic acid response; activation, % at 6.8 µM; 370,000 compounds, 1% hits;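 active = activation above the mean over all tested compounds plus 3 SD, cut at about 0.9% in these data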
PolyA inh = polyadenylation inhibitors in yeast reporter cells, primary screen, luminescence, S. cerevisiae | activity score, % at 12 µM | 300,000 compounds, 0.02% hits | S. cerevisiae SKY197-pL101 polyadenylation reporter, beta-gal luminescence; efflux-impaired pdr1/pdr3 knockout yeast; score 100 = 6 SD above DMSO;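 active = lowest replicate activity score at least 50, where 100 means six control SD above control mean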;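 note: yeast exposed to compound for 9 h at 30 °C; higher score means more reporter readthrough which indicates perturbed polyadenylation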
hcDAF12 agonist = H. contortus DAF-12 nuclear receptor activators, primary screen, cell-based, luminescence, HEK293, lit1-tk-luc reporter | HEK293 hcDAF-12 lit1-tk-luc reporter; 0% DMSO, 100% Δ7-dafachronic acid | 370,000 compounds, 1.4% hits | activation, % at 6.8 µM | AID 652067, 2013;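 active = activation above the mean of all tested compounds plus 3 SD, cut at about 5.5% in these data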
hgDAF12 agonist = H. glycines DAF-12 receptor agonists, primary screen, cell-based, luminescence, HEK293, GAL4 fusion, UAS-luciferase; HEK293 GAL4-hgDAF12 UAS-luciferase reporter, agonist luminescence; normalized to butyrate control; activation, % at 6.8 µM; 370,000 compounds, 1.8% hits;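 active = activation above a cutoff set at the mean of all screened compounds plus 3 SD, cut at about 10% in these data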
Hits are given with their value; – = inactive; ? = inconclusive; · = no result shown. Sampled rows, rich in hits. Any-hit rate of the full collection: about 4.1%.

SMILES | DAX1 inh-1 | DAX1 inh-2 | ssDAF-12 act | PolyA inh | hcDAF12 agonist | hgDAF12 agonist
Fc1ccc(-c2csc(N3CCOCC3)n2)cc1 | – | – | – | – | – | –
CC(c1ccccc1)c1nnc(N)s1 (stereo not given) | – | 4.7 | – | ? | – | –
CCOC(=O)N1CCN(C2CCCN(C(=O)c3cccc(N(C)C)c3)C2)CC1 (stereo not given) | – | – | – | – | – | –
Cc1cc(C)c(C)c(S(=O)(=O)N2CCN(C)CC2)c1C | – | 8.9 | – | · | – | –
CC(=O)n1cc(C2C(=O)CC(C)(C)CC2=O)c2ccccc21 | – | – | 1.4 | – | 6.3 | –
COc1ccc(N2CCN(C(=O)c3cc4c(-c5ccc(Cl)cc5)nn(C)c4s3)CC2)cc1 | – | – | – | – | 6.0 | –
COC(=O)C1=C(C)NC2=C(C(=O)CCC2)C1c1coc2ccccc2c1=O (stereo not given) | – | – | – | – | – | –
CC(Sc1nnc(C2CC2)n1-c1ccccc1)C(=O)N1CCCC1 (stereo not given) | – | – | – | · | – | 13.1
CCCCOC(=O)c1nnc(-c2ccc(Cl)cc2)o1 | – | – | – | – | – | –
COc1cc2ccc(=O)oc2cc1O | – | 5.1 | – | · | – | –
O=C1C(=NO)CCCc2ccccc21 | – | – | – | · | – | –
CC(=O)N1CCN(C(=O)c2ccc(-c3ccccc3Cl)o2)CC1 | – | – | – | · | – | –
CCCCOC(=O)c1nnc(-c2ccccc2)o1 | – | 5.1 | – | – | – | –
Cc1cc(-c2nn3c(C)nnc3s2)ccc1NC(=O)C(C)(C)C | – | – | – | – | – | 12
O=C1NC(=O)C2C3C=CC(C12)C1C(=O)NC(=O)C31 (stereo not given) | – | · | – | · | – | –
COC(=O)[C@]12C[C@H](CC(=O)NCC3CCCCC3)C(=O)N(Cc3ccc4c(c3)OCO4)C1=C[C@H](C(C)C)O[C@@H]2C1CC1 | – | · | – | · | – | –
C[C@H]1CNC(=O)c2c(C(=O)N(C)Cc3ccccc3)ncn21 | – | · | – | · | – | –
CC(C)C[C@H]1COc2cccc(NCCO)c2S(=O)(=O)N1 | – | · | – | · | – | –
CC1(C)CC(=O)c2sc(NC(=O)c3ccco3)nc2C1 | – | – | – | – | – | 12
Cc1cccc(OCc2nc(-c3nonc3N)no2)c1C | – | – | – | · | – | 10.6
CCNS(=O)(=O)c1ccc(-c2ccc(-n3cnnn3)cc2)cc1 | – | 6.3 | – | – | – | –
CSc1ccccc1OCc1cc(C(=O)NC(C)c2cnn(C)c2)no1 (stereo not given) | – | – | – | – | – | –
O=C(OCc1nc2ccccc2s1)c1cc2ccccc2oc1=O | – | · | 0.9 | – | 6.2 | –
Cc1cccc(-c2nsc(SCC(=O)N3CCCC3)n2)c1 | – | – | – | – | – | 13
CCNC(=O)COc1ccc(Br)cc1Cl | – | – | – | – | – | –
SMILES | DAX1 inh-1 | DAX1 inh-2 | ssDAF-12 act | PolyA inh | hcDAF12 agonist | hgDAF12 agonist
COCCCNC(=O)C[C@H]1C[C@@]2(C(=O)OC)C(=C[C@H](C3CCCC3)O[C@@H]2C)N(Cc2ccco2)C1=O | – | · | – | · | – | –
Cc1ccc(-c2cc3nc(NCCc4ccncc4)n(C)c(=O)c3s2)cc1 | 4.0 | · | – | · | – | –
O=C(CCCc1nc(-c2ccccc2)no1)NC1CCCCC1 | – | – | 1.1 | – | – | –
Cc1c(C(=O)NCc2ccco2)oc2c(F)cccc12 | – | – | – | · | 5.9 | –
O=C1Cc2ccccc2C(=O)N1OCc1ccc(Cl)cc1 | – | – | 0.9 | – | – | –
Cc1cc(-c2n[nH]c(=S)o2)c(C)n1-c1ccccc1 | 4.0 | · | – | – | – | –
COc1ccc2c(CC(=O)Nc3nc(C)cs3)coc2c1 | – | – | – | – | – | –
O=C(CCc1ccccc1)N[C@H]1[C@H](OCc2ccccc2)CCC[C@@]12C(=O)N(Cc1ccccc1)c1ccc(-c3ccccn3)cc12 | – | · | – | · | – | –
C/C(=N/NC(=O)c1cccs1)c1cccc(NC(=O)C2CC2)c1 | 4.2 | – | – | – | – | 13
Cc1ccc(Nc2nnc(-c3ccc4c(c3)OCO4)o2)c(C)c1 | – | – | – | – | – | –
O=C(Nc1ccc(NC(=O)c2cccs2)cc1)c1cccs1 | – | – | – | – | – | –
CCC1Sc2ccc(S(=O)(=O)CCC(=O)Nc3cccc(Br)c3)cc2NC1=O (stereo not given) | – | – | – | – | – | –
Nc1ccc2c(c1)Cc1cc(Cl)c(Cl)cc1-2 | – | – | – | · | – | –
Cc1nc2c(ccc3nc(NC(=O)c4ccc5c(c4)OCCO5)sc32)s1 | – | – | – | – | – | –
c1csc(-c2nc3ccccc3[nH]2)c1 | – | – | – | · | – | –
O=C(Nc1nc2ccccc2c2nc3ccccc3n12)c1ccc(F)cc1 | · | · | · | – | · | ·
Cc1cccc(NC(=O)OC2CC3CC2[C@H]2CCCCN2C3)c1 (stereo not given in full) | – | · | – | · | – | –
Fc1ccc(-c2csc(/C=C/c3ccc4c(c3)OCO4)n2)cc1 | – | – | 1.1 | – | – | –
C(=N\Nc1nc2ccccc2[nH]1)/c1ccc2c(c1)OCO2 | – | 8.0 | – | – | – | –
CCCc1nc2ccc(C)cn2c1Cc1cccc(F)c1 | 3.9 | · | 1.9 | · | – | –
Fc1ccccc1-c1nc2ncccc2o1 | – | – | – | – | – | –
Cc1ccc(-c2noc(/C=C/c3ccccc3)n2)cc1 | – | – | – | – | – | –
CCOC(=O)C1=C(COC(=O)Cc2ccccc2[N+](=O)[O-])NC(=O)NC1C (stereo not given) | – | – | – | · | – | –
C/C=C/c1ccc([C@H]2[C@@H](CN(CC(C)C)S(=O)(=O)c3ccccc3[N+](=O)[O-])N(C(=O)Nc3cccc(OC)c3)[C@H]2CO)cc1 | – | · | – | · | – | –
CC(=O)Nc1ccc(N/C=C/C(=O)c2ccccc2)cc1 | – | – | – | – | – | –
COc1ccccc1NC(=O)Nc1cccc(C(=O)O)c1 | – | – | – | – | – | –
COC(=O)c1[nH]c2ccc(F)cc2c1NS(=O)(=O)c1ccc(OC)cc1OC | – | – | 1.1 | – | – | –
NC(=S)c1ccc(OCCCc2ccccc2)cc1 | – | – | – | · | – | 11.7
COc1ccc(C2C(C#N)=C(N)Oc3c2c(-c2ccccc2)nn3-c2ccccc2)c(OC)c1OC (stereo not given) | – | – | – | – | – | –
